# Results: the supplement of paper PMC11219838
# Tested on: Caenorhabditis elegans L1 (N2)
# Experiment: survival and reproduction score of C. elegans L1 (0: 0-10 living worms, 1: 11-20, 2: 21-50, 3: >50, 4: overgrown) (score 0-4); higher = more worms, less nematicidal, active = 1 or less; extreme values may be limits of the assay
# Details: 60 µM; 6 days; temperature: 20 °C
# Method in brief: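 Worm survival and reproduction were recorded as an ordinal score of living worms per well, read under a dissection microscope. Each 96-well well held about 20 synchronized C. elegans N2 L1s with E. coli HB101 in liquid NGM and compound at 60 µM final (0.6% v/v DMSO), sealed and shaken at 200 rpm, 20 °C, for 6 days. Scores ranged from 0 (0–10 worms) to 4 (overgrown, starved) and were the mean of two biological replicates.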
row,SMILES,survival and reproduction score
1,CCCCc1nc(-c2ccc(-c3ccc(C)cc3)nc2OC)no1,4 (inactive)
2,CC(C)(C)NC(=O)CSc1nnc(-c2ccc(C(C)(C)C)cc2)o1,4 (inactive)
3,Brc1ccc(-c2nnc(SCc3ccccc3)o2)cc1,4 (inactive)
4,Cc1ccc(-c2noc(CSc3nc(C)cc(C)n3)n2)cc1,4 (inactive)
5,FC(F)(F)c1cccc(-c2noc(-c3cccnc3)n2)c1,1 (active)
6,CCc1nc(-c2ccc(-c3ccccc3)nc2OC)no1,4 (inactive)
7,CC(C)(C)NC(=O)c1ccccc1-c1nc(-c2ccccc2)no1,4 (inactive)
8,CCn1c(SCc2nc(-c3ccccc3)no2)nc2ccccc21,4 (inactive)
9,COc1ccccc1NC(=O)CSc1nnc(-c2ccc(Cl)cc2)o1,4 (inactive)
10,Clc1ccc(-c2nc(-c3ccncc3)no2)c(Cl)c1,2 (inactive)
11,Cc1ccc(CSc2nnc(-c3cccc(Br)c3)o2)c(C)c1,4 (inactive)
12,Cn1c(SCc2ccc(Cl)cc2)nnc1-c1ccco1,4 (inactive)
13,Clc1cc(Br)ccc1OCc1nc(-c2ccccc2)no1,4 (inactive)
14,Clc1ccc(OCc2nc(-c3cccs3)no2)cc1,2.5 (inactive)
15,COc1cccc(-c2noc(CSc3ccc(Cl)cc3)n2)c1,4 (inactive)
16,CCn1c(C)cc(C(=O)CSc2nnc(-c3ccccc3)o2)c1C,4 (inactive)
17,Cn1cc(C(=O)CSc2nnc(-c3ccccc3)o2)c2ccccc21,0 (active)
18,COc1ccccc1NC(=O)c1ccccc1-c1nc(-c2ccc(Cl)cc2)no1,4 (inactive)
19,COc1ccccc1-c1nc(-c2ccc(Cl)cc2)no1,4 (inactive)

row,SMILES,survival and reproduction score
1,Cc1ccc(OCc2nc(-c3cccnc3)no2)c(Br)c1,4 (inactive)
2,Clc1ccc(OCc2nc(-c3ccc4c(c3)OCO4)no2)cc1,4 (inactive)
3,O=C(CSc1nnc(-c2cccc(Br)c2)o1)c1ccccc1,4 (inactive)
4,O=C(CSc1nnc(-c2ccccc2Cl)o1)NCc1ccccc1,4 (inactive)
5,COc1ccc(-c2noc(-c3cccc(C)c3)n2)cc1,0 (active)
6,COc1cccc(-c2noc(-c3ccccc3C)n2)c1,0.5 (active)
7,Cc1ccc(OCc2nc(-c3ccc(Cl)cc3)no2)c(C)c1,4 (inactive)
8,COc1ccc(-c2nnc(SCC(=O)Nc3ccccc3F)o2)cc1,4 (inactive)
9,Clc1ccc(-c2noc(-c3cccnc3)n2)cc1,0 (active)
10,Cc1ccc(OCc2nc(-c3ccccn3)no2)cc1C,4 (inactive)
11,Clc1ccc(-c2nc(-c3ccncc3)no2)cc1,0.5 (active)
12,O=C(CSc1nnc(-c2cccc(Br)c2)o1)c1ccc2c(c1)CCCC2,4 (inactive)
13,Cc1nnc(CSc2nnc(-c3ccc(Cl)cc3)o2)o1,4 (inactive)
14,Cc1ccc(-c2noc(COc3cc(C)cc(C)c3)n2)cc1,4 (inactive)
15,COc1ccccc1OCc1nc(-c2ccccc2)no1,4 (inactive)
16,Cc1cccc(-c2noc(COc3ccc(Br)cc3)n2)c1,4 (inactive)
17,O=C(CSc1nnc(-c2ccncc2)o1)Nc1cc(Cl)cc(Cl)c1,4 (inactive)
18,Cc1c(C)n(C(=O)CSc2nnc(-c3ccccc3)o2)c2ccccc12,4 (inactive)
19,O=C(c1ccccc1-c1nc(-c2ccccc2Cl)no1)N1CCCC1,4 (inactive)
